The source of these data is PMC11062922 (Nature Chemical Biology, 2023).

Common to all, as to design: species or system human, MV4-11 + K-562 + COLO205 + SK-N-BE2 + OVCAR-8
For one experiment, the system named is ADCK3. To be noted: read-out: apparent Kd, n = 1.
Another experiment concerns ADRBK1. The conditions noted are these: read-out: apparent Kd, n = 1.
Another experiment concerns MAPK11. The conditions noted are these: read-out: apparent Kd; compound concentrations:100 nM and 1000 nM (sheet 'Samples'); n = 1.
A further experiment has as its system MAPKAPK2. To be noted: read-out: apparent Kd; compound concentrations:100 nM and 1000 nM (sheet 'Samples'); n = 1.
A further experiment has as its system AKT1. The conditions noted are these: read-out: apparent Kd; compound concentrations: 100 nM and 1000 nM (sheet 'Samples'), CATDS: 4.0938746042506198E-2; n = 1.
In a further experiment the test system is CSNK1A1. The conditions noted are these: read-out: apparent Kd; compound concentrations: 100 nM and 1000 nM (sheet 'Samples'), CATDS: 4.27416149593133E-2; n = 1.
The subject of a further experiment is DYRK1A. The conditions noted are these: read-out: apparent Kd; compound concentrations: 100 nM and 1000 nM (sheet 'Samples'), CATDS: 4.0227920038392803E-2; n = 1.
Another experiment relates to ILK. To be noted: read-out: apparent Kd; compound concentrations: 100 nM and 1000 nM (sheet 'Samples'), CATDS: 5.1421329598879802E-2; n = 1.
For the next experiment, the system named is MAP2K2. To be noted: read-out: apparent Kd; compound concentrations: 100 nM and 1000 nM (sheet 'Samples'), CATDS: 0.12895351362438101; n = 1.
Another experiment relates to MAP3K1. To be noted: read-out: apparent Kd; compound concentrations: 100 nM and 1000 nM (sheet 'Samples'), CATDS: 4.18687434788882E-2; n = 1.
The next experiment concerns MDN1. To be noted: read-out: apparent Kd; compound concentrations: 100 nM and 1000 nM (sheet 'Samples'), CATDS: 4.35192896952597E-2; n = 1.
For another experiment, the system named is NNT. To be noted: read-out: apparent Kd; compound concentrations: 100 nM and 1000 nM (sheet 'Samples'), CATDS: 0.130086313463294; n = 1.
The next experiment relates to NQO1. The conditions noted are these: read-out: apparent Kd; compound concentrations: 100 nM and 1000 nM (sheet 'Samples'), CATDS: 0.14484490381839699; n = 1.
Another experiment has as its system PIK3C3. To be noted: read-out: apparent Kd; compound concentrations: 100 nM and 1000 nM (sheet 'Samples'), CATDS: 4.45420285121335E-2; n = 1.
The subject of another experiment is PLK1. The conditions noted are these: read-out: apparent Kd; compound concentrations: 100 nM and 1000 nM (sheet 'Samples'), CATDS: 0.280824965441342; n = 1.
The next experiment concerns PSMC3. The conditions noted are these: read-out: apparent Kd; compound concentrations: 100 nM and 1000 nM (sheet 'Samples'), CATDS: 4.0647702260791799E-2; n = 1.
The subject of another experiment is RIOK2. The conditions noted are these: read-out: apparent Kd; compound concentrations: 100 nM and 1000 nM (sheet 'Samples'), CATDS: 4.4447834501145103E-2; n = 1.
The test system of the next experiment is SMG1. To be noted: read-out: apparent Kd; compound concentrations: 100 nM and 1000 nM (sheet 'Samples'), CATDS: 4.1869296169603699E-2; n = 1.
The test system of the next experiment is STK10. To be noted: read-out: apparent Kd; compound concentrations: 100 nM and 1000 nM (sheet 'Samples'), CATDS: 4.6875467745806497E-2; n = 1.
A further experiment deals with VDAC3. To be noted: read-out: apparent Kd; compound concentrations: 100 nM and 1000 nM (sheet 'Samples'), CATDS: 0.150958833754439; n = 1.
Setting [1] is: compound concentrations:100 nM and 1000 nM (sheet 'Samples').
Setting [2] is: compound concentrations: 100 nM and 1000 nM (sheet 'Samples'), CATDS: 1.

Read-outs that look alike come from different tables or passages of the source.

Take `CNC(=O)c1ccc(C)c(-n2c(C)cc(OCc3ccc(F)cc3F)c(Br)c2=O)c1` [PFE-PKIS_41]: the potency estimated from few doses in the experiment with ADCK3 (setting [1]) is 1.26 µM; with ADRBK1 (setting [1]), 1.49 µM; with MAPK11, 0.0347 µM; in the experiment on MAPKAPK2 it was 0.0233 µM.

For the compound `CNC(=O)c1cncc(/C=C/c2ccccc2Cl)c1` [GW445017X], the potency estimated from few doses with ADCK3 (setting [2]) is 0.747 µM.

Take `C[C@@H](Oc1cc(-n2cnc3ccc(OC[C@@H](O)CO)cc32)sc1C(N)=O)c1ccccc1Cl` [GSK978744A]: the potency estimated from few doses was 0.691 µM with ADCK3 (compound concentrations: 100 nM and 1000 nM (sheet 'Samples'), CATDS: 5.9783524932330002E-2); 1.3 µM in the experiment on ADRBK1 (compound concentrations: 100 nM and 1000 nM (sheet 'Samples'), CATDS: 4.7657416287883198E-2); 2.16 µM with AKT1; 1.86 µM in the experiment on CSNK1A1; 2.31 µM in the experiment with DYRK1A; 1.04 µM in the experiment on ILK. For the same compound, the potency estimated from few doses in the experiment with MAP2K2 is 0.124 µM; in the experiment on MAP3K1 it was 2 µM; in the experiment with MDN1, 1.74 µM; in the experiment with NNT, 0.122 µM; in the experiment with NQO1 it was 0.0998 µM; with PIK3C3 it was 1.62 µM. For the same compound, the potency estimated from few doses was 0.0353 µM with PLK1; 2.22 µM with PSMC3; 1.63 µM with RIOK2; 1.99 µM in the experiment on SMG1; 1.37 µM in the experiment with STK10; 0.0928 µM with VDAC3.

As to `O=C(Nc1cccc(-c2nn3ccccc3c2-c2ccnc(Nc3cccc(F)c3)n2)c1)c1c(F)ccc(F)c1Cl` [GSK357952A], the potency estimated from few doses in the experiment on ADCK3 (setting [2]) is 0.131 µM.
